# Several values for one entry are separate records, joined by “and”; a condition that tells them apart may be missing. Identical values can stand only once. Records with an inconclusive call do not appear. A call without a number means that no potency is given here. Activity calls are given as the source filed them. Calls come from the whole dose curve; as a rule, active = well fitted curve in the direction sought with a large enough effect; inconclusive = small, poorly fitted or top-dose-only effect, or another doubt; inactive = no such curve, though single readings can be large; an effect the other way counts as inactive or inconclusive.
# Legend:
# [1] = qHTS of pediatric cancer cell lines to identify multiple opportunities for drug repurposing: Confirmatory screen for Rh41 cells (AID 1347123);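 note: 48 h compound exposure; nearly all actives have a fitted effect of over 60% in size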; note: potency is the fitted concentration of half-maximal effect
# How it was run: (§1)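 Viability after 48 h compound treatment at 37C, 500-1,000 cells/well, read as ATP luminescence with CellTiter-Glo. Primary screens used 11-point (MIPE, 0.78 nM-46 µM) or 8-point (NPC, 0.59 nM-46 µM) final concentrations; follow-up screens used 11-point dilutions.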
# [2] = qHTS of pediatric cancer cell lines to identify multiple opportunities for drug repurposing: Confirmatory screen for RD cells (AID 1347124);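 note: cells exposed to compound for 48 h before viability readout; nearly all actives have a fitted effect of over 65% in size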; note: potency is the fitted concentration of half-maximal effect
# How it was run: as §1
# [3] = qHTS of pediatric cancer cell lines to identify multiple opportunities for drug repurposing: Confirmatory screen for Rh18 cells (AID 1347125); note: nearly all actives have a fitted effect of over 55% in size; note: potency is the fitted concentration of half-maximal effect
# How it was run: as §1
# [4] = qHTS of pediatric cancer cell lines to identify multiple opportunities for drug repurposing: Confirmatory screen for Rh30 cells (AID 1347126); note: nearly all actives have a fitted effect of over 55% in size; note: potency is the fitted concentration of half-maximal effect
# How it was run: as §1
# [5] = qHTS of pediatric cancer cell lines to identify multiple opportunities for drug repurposing: Confirmatory screen for SK-N-SH cells (AID 1347129);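 note: cells exposed to compound for 48 h before viability read; nearly all actives have a fitted effect of over 60% in size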; note: potency is the fitted concentration of half-maximal effect
# How it was run: as §1
# [6] = system: Zika virus NS2B-NS3 protease; assay: Primary screen GU AMC qHTS for Zika virus inhibitors (AID 1347154); note: nearly all actives have a fitted effect of over 70% in size
# How it was run: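 Unlinked Zika NS2B hydrophilic domain–NS3 protease complex at 25 nM in 10 mM Tris-HCl pH 8.0, 0.01% Tween 20, with an AMC peptide substrate. Fluorescence change (340/450 nm) over 15 min at room temperature, normalized to controls, fitted to 4-parameter Hill.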
# [7] = system: Zika virus NS2B-NS3 protease (unlinked complex); assay: Primary screen GU Rhodamine qHTS for Zika virus inhibitors: Unlinked NS2B-NS3 protease assay (AID 1347159); note: nearly all actives have a fitted effect of over 60% in size; note: potency is the fitted concentration of half-maximal effect
# How it was run: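 Compounds, tested up to 114 microM, were incubated for 15 minutes with 25 nM unlinked NS2B-NS3 protease at pH 8.0. Cleavage of 1.5 microM Rhodamine110 substrate was then followed by fluorescence for 15 minutes.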
# [8] = system: Zika virus NS2B-NS3 protease (linked construct); assay: Primary screen NINDS Rhodamine qHTS for Zika virus inhibitors (AID 1347160); note: nearly all actives have a fitted effect of over 55% in size
# How it was run: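 Percent inhibition, normalized to uninhibited and enzyme-free controls, is fitted to a 4-parameter Hill equation. Fluorescence change comes from a 15-min cleavage of 1.5 microM bis-peptide Rhodamine110 substrate by 25 nM linked NS2B-NS3 at room temperature.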
# [9] = molecular target: N-terminal Xaa-Pro-Lys N-methyltransferase 1 (Homo sapiens) (UniProt Q9BV86); assay: qHTS Assay for Inhibitors of N-terminal methyltransferase 1 (NTMT1): LOPAC validation of the NTMT1 SAHH-coupled ThioGlo3 Assay (AID 1347143);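 note: SAH from peptide methylation measured as thiol fluorescence via SAHH coupling and ThioGlo3; nearly all actives have a fitted effect of over 70% in size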; note: potency is the fitted concentration of half-maximal effect
# How it was run: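 Recombinant human NTMT1 (125nM) was pre-incubated 1 min at room temperature with compounds over a concentration range, then a mix of 100uM SAM, 10uM SAHH and 15uM ThioGlo3 (concentrations in added reagent) was added. ThioGlo3 fluorescence (ex 340/em 450nm) after 30 min was normalized to the initial reading.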
# [10] = molecular target: Lysine-specific demethylase 5B (Homo sapiens) (UniProt Q9UGL1); assay: Optimization screen for KDM5B Histone Demethylases FDH coupled qHTS against the LOPAC library (AID 1347166)
# How it was run: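 KDM5BDeltaAP (200nM final) preincubated 10 min with compound, then 12.5uM H3K4Me3, 25uM a-ketoglutarate, ascorbate, Fe(II), NAD+ and FDH added; 50mM HEPES pH 7.5, 0.01% Tween-20. NADH fluorescence (340/450 nm) change over 30 min, room temperature.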
# Furin (Homo sapiens) = Furin (Homo sapiens) (UniProt P09958); assay: Furin counterscreen qHTS for Zika virus inhibitors (AID 1347149); note: nearly all actives have a fitted effect of over 70% in size; note: potency is the fitted concentration of half-maximal effect
# How it was run: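 Fluorogenic cleavage of BOC-RVRR-AMC (2 microM final, Km ~15 µM) was monitored (ex 340, em 450 nm) at 37C after 15 min RT preincubation of 5 nM furin with compounds in HEPES pH 7.0 buffer with CaCl2 and Triton X-100. Percent inhibition was fitted to a 4-parameter Hill curve.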
# [11] = system: Zika virus NS2B-NS3 protease (linked construct); assay: Confirmatory screen NINDS AMC qHTS for Zika virus inhibitors (AID 1347152); details: Purified linked NS2B-NS3, AMC substrate fluorescence; note: potency is the fitted concentration of half-maximal effect; nearly all actives have a fitted effect of over 70% in size
# How it was run: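 Concentration-response confirmation used the NINDS linked protease (NS2B hydrophilic domain joined to NS3 protease domain), 1 nM, with a 15-min compound preincubation. Substrate, Nle-KRR-AMC at 10 microM, was read by UV fluorescence before and after 15 min.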
# [12] = system: Zika virus NS2B-NS3 protease (unlinked complex); assay: Confirmatory screen GU AMC qHTS for Zika virus inhibitors (AID 1347153); details: Recombinant NS2B-NS3 protease, AMC substrate fluorescence
# How it was run: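 Unlinked enzyme 25 nM, Tris pH 8.0/0.01% Tween 20; cpd 15 min RT, dark; + AMC substrate 10 µM (Km 18.3 µM); 340/450 nm read at t0 and 15 min; % inhibition → 4-param fit.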
# [13] = Confirmatory screen GU Rhodamine qHTS for Zika virus inhibitors qHTS (AID 1347157)
# How it was run: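 Buffer 10 mM Tris-HCl pH 8.0, 0.01% Tween 20. Unlinked protease 25 nM; compound preincubation 15 min, RT, protected from light. Substrate Rhod110, 1.5 microM; ~15% conversion in 15 min.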
# [14] = Confirmatory screen NINDS Rhodamine qHTS for Zika virus inhibitors (AID 1347161); note: potency is the fitted concentration of half-maximal effect; nearly all actives have a fitted effect of over 60% in size
# How it was run: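 Purified NS2B-NS3 protease with the NS2B hydrophilic domain joined by a flexible linker (25 nM) in 10 mM Tris-HCl pH 8.0, 0.01% Tween 20, preincubated 15 min at RT with compound; Rhodamine110 peptide substrate 1.5 µM; fluorescence change over 15 min; 4-parameter Hill fit.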
# [15] = system: Zika virus NS2B-NS3 protease (linked); assay: 384 well plate NINDS AMC confirmatory qHTS for Zika virus inhibitors (AID 1347163); details: Recombinant NS2B-NS3 protease, Ac-VKTGKR-AMC fluorescence; note: potency is the fitted concentration of half-maximal effect; nearly all actives have a fitted effect of over 50% in size
# How it was run: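 Linked protease 5/30/60 nM final; cpds up to 1 mM final, ~15 min preinc. Substrate Ac-VKTGKR-AMC 30 microM final. RT, dark, 25 min; FI ex 355/em 460; normalized to no-enzyme/no-inhibitor ctrls.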
# [16] = system: Zika virus NS2B-NS3 protease (linked construct); assay: 384 well plate NINDS Rhodamine confirmatory qHTS for Zika virus inhibitors (AID 1347164); note: top concentration of the series differs between compounds; nearly all actives have a fitted effect of over 65% in size
# How it was run: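 Cleavage of Ac-LKRR-Rhodamine 110 (10 microM final) by linked protease (final 5, 30 or 60 nM) was followed as fluorescence at 485/538 nm after 25 min, room temperature, dark. Compounds preincubated ~15 min.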
# [17] = system: Zika virus NS2B-NS3 protease (unlinked); assay: Optimization of GU AMC qHTS for Zika virus inhibitors: Unlinked NS2B-NS3 protease assay (AID 1347151); note: series mostly up to about 52 µM; nearly all actives have a fitted effect of over 80% in size
# How it was run: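 In this qHTS, compounds acted on 25 nM unlinked Zika NS2B–NS3 in pH 8.0 Tris/Tween buffer. Cleavage of an AMC peptide ran 15 min at room temperature, to about 20% conversion.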
# [18] = Vero cells viability qHTS for Zika virus inhibitors (AID 1347167)
# How it was run: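 Cells seeded at 2.5 x 10^5 cells/mL in DMEM with 4% FBS and attached overnight at 37 degrees C, then exposed to compound for 24 to 48 hours. Viability read as ATP content by CellTiter Glo luminescence.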
# Furin (Homo sapiens), sequence (P09958 whole entry, looked up): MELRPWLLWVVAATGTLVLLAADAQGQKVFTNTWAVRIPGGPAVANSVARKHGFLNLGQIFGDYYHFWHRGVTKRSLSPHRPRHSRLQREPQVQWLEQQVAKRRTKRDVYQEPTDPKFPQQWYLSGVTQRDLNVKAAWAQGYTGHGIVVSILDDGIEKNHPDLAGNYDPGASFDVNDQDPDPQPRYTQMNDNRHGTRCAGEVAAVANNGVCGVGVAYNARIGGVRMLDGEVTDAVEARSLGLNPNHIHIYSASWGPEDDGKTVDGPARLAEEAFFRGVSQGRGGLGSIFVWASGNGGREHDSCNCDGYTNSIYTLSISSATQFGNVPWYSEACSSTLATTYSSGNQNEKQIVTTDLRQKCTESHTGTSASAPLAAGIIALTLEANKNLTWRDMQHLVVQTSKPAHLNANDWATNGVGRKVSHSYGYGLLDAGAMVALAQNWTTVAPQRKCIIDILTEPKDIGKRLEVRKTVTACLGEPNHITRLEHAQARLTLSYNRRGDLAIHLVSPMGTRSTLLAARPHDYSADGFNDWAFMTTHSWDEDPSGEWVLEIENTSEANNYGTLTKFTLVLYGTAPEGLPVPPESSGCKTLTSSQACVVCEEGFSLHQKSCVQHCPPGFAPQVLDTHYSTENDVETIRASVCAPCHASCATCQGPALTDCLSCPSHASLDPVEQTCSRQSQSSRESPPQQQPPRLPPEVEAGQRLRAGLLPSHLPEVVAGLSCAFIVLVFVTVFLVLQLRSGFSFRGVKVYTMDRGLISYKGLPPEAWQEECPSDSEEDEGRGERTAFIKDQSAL
# Lysine-specific demethylase 5B (Homo sapiens), sequence (Q9UGL1 whole entry, looked up): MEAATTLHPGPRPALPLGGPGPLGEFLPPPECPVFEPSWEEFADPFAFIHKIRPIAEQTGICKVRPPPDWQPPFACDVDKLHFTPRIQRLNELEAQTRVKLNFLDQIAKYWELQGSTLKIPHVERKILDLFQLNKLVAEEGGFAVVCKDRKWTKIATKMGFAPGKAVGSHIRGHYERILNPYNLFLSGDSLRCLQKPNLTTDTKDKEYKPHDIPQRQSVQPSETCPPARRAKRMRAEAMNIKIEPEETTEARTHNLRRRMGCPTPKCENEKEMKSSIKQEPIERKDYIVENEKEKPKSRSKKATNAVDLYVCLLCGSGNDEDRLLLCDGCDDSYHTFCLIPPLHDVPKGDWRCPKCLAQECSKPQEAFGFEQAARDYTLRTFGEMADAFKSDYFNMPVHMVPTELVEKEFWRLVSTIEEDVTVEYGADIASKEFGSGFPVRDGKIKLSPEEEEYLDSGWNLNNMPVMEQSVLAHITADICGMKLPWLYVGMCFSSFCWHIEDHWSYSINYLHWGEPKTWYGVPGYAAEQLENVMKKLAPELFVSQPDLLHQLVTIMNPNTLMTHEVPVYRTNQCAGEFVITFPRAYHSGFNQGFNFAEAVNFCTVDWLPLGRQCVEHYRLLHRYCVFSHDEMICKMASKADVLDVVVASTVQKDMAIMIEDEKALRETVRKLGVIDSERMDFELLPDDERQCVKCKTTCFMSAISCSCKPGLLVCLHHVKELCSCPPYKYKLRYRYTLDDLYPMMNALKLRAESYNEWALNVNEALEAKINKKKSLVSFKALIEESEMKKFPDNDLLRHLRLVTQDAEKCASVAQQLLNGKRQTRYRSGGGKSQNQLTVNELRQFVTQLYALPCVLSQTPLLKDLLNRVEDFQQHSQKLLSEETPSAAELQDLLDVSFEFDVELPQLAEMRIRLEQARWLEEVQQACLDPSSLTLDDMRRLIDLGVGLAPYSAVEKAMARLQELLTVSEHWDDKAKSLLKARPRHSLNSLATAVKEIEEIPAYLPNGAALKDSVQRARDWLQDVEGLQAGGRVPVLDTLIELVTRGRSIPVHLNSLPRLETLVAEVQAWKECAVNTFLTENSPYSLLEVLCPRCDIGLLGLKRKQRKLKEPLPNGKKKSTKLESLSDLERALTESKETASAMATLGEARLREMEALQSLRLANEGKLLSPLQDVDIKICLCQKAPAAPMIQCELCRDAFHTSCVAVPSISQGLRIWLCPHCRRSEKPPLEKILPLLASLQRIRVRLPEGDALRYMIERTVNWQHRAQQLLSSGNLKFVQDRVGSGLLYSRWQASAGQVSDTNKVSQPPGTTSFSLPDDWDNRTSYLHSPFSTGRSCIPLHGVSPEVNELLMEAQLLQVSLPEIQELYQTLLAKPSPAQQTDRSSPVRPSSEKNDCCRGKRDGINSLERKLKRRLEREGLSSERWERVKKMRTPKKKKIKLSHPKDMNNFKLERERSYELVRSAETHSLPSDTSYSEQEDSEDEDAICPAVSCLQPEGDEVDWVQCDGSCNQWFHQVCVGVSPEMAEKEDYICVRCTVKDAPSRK
# N-terminal Xaa-Pro-Lys N-methyltransferase 1 (Homo sapiens), sequence (Q9BV86 whole entry, looked up): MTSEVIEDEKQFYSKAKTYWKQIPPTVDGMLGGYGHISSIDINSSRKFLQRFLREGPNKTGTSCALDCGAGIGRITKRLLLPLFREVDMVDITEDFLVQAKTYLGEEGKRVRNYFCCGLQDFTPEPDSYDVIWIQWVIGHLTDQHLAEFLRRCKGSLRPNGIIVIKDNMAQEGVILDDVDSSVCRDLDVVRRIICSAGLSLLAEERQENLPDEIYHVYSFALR
smiles,measurement,setting,value
Cc1nnc(C(C)C)n1C1C[C@H]2CC[C@@H](C1)N2CC[C@H](NC(=O)C1CCC(F)(F)CC1)c1ccccc1 (stereo partly drawn),Potency,[1],inactive
same,Potency,[2],7.37 µM (active)
same,Potency,[3],6.57 µM (active)
same,Potency,[4],9.27 µM (active)
same,Potency,[5],inactive
same,Potency,[6],inactive
COc1ccc2c(Oc3ccc(NC(=O)c4c(C)n(CC(C)(C)O)n(-c5ccccc5)c4=O)cc3F)ccnc2c1,Potency,[1],23.3 µM (active)
same,Potency,[2],inactive
same,Potency,[6],inactive
same,Potency,[7],inactive
same,Potency,[8],inactive
COc1ncc(-c2ccc3nccc(-c4ccnnc4)c3c2)cc1NS(=O)(=O)c1ccc(F)cc1F,Potency,[1],0.0369 µM (active)
same,Potency,[2],inactive
same,Potency,[3],0.104 µM (active)
same,Potency,[4],0.0414 µM (active)
same,Potency,[5],0.187 µM (active)
same,Potency,[6],inactive
same,Potency,[8],inactive
O=c1cc(-c2ccc(O)cc2)oc2cc(O)cc(O)c12,Potency,[1],inactive
same,Potency,[2],inactive
same,Potency,[5],inactive
same,Potency,[9],89.1 µM (active)
same,Potency,[6],inactive
same,outcome,[10],inactive
CO[C@H]1C=CC=C(C)C(=O)NC2=CC(=O)C(NCCN(C)C)=C(C[C@@H](C)C[C@H](OC)[C@@H](O)[C@@H](C)C=C(C)[C@@H]1OC(N)=O)C2=O,Potency,[1],7.37 µM (active)
same,Potency,[2],inactive
same,Potency,[3],1.85 µM (active)
same,Potency,[4],3.29 µM (active)
CC1(C)S[C@H]2[C@H](NC(=O)[C@@H](N)c3ccc(O)cc3)C(=O)N2[C@@H]1C(=O)O,Potency,[1],inactive
same,Potency,[2],inactive
same,Potency,[3],inactive
same,Potency,[4],inactive
same,Potency,[5],inactive
same,Potency,[6],inactive
COc1ccc(-c2nc(N3CCOCC3)c3sc(CN(C)c4ncc(C(=O)NO)cn4)cc3n2)cn1,Potency,[1],0.414 µM (active)
same,Potency,[2],2.33 µM (active)
same,Potency,[3],1.17 µM (active)
same,Potency,[4],4.14 µM (active)
same,Potency,[5],5.9 µM (active)
COc1cc(N2CCC(N3CCN(C)CC3)CC2)ccc1Nc1ncc(Cl)c(Nc2ccccc2S(=O)(=O)C(C)C)n1,Potency,[1],0.329 µM (active)
same,Potency,[2],1.04 µM (active)
same,Potency,[3],3.29 µM (active)
same,Potency,[4],0.737 µM (active)
same,Potency,[5],0.833 µM (active)
same,Potency,[6],inactive
same,Potency,[7],inactive
same,Potency,[8],inactive
OC[C@H]1O[C@@H](n2cnc3c2NC=NC[C@@H]3O)C[C@H]1O,Potency,[1],inactive
same,Potency,[2],inactive
same,Potency,[3],inactive
same,Potency,[4],inactive
same,Potency,[5],inactive
same,Potency,[6],inactive
C=C1C(=O)[C@@]23C(CC[C@@H]1[C@H]2O)[C@@]12CO[C@]3(O)[C@@H](O)[C@@H]1C(C)(C)CC[C@@H]2O (stereo partly drawn),Potency,[1],2.93 µM (active)
same,Potency,[3],14.7 µM (active)
same,Potency,[4],5.85 µM (active)
same,Potency,[5],10.5 µM (active)
same,Potency,[6],inactive
same,Potency,[7],inactive
same,Potency,[8],inactive
O=C(O)c1ccc(-c2cc3cccnc3c(-c3ccc4nonc4c3)n2)cc1,Potency,[1],7.37 µM (active)
same,Potency,[2],7.37 µM (active)
same,Potency,[5],inactive
same,Potency,[6],inactive
COc1cc2ncnc(Nc3ccc(F)c(Cl)c3)c2cc1OCCCN1CCOCC1,Potency,[1],26.9 µM (active)
same,Potency,[2],1.51 µM (active)
same,Potency,[3],38 µM (active)
same,Potency,[4],8.51 µM (active)
same,Potency,[5],34 µM (active)
CC1(C)CCC(CN2CCN(c3ccc(C(=O)NS(=O)(=O)c4ccc(NCC5CCOCC5)c([N+](=O)[O-])c4)c(Oc4cnc5[nH]ccc5c4)c3)CC2)=C(c2ccc(Cl)cc2)C1,Potency,Furin (Homo sapiens),inactive
same,Potency,[11],6.07 µM (active) and 10.8 µM (active)
same,Potency,[12],8.57 µM (active)
same,Potency,[13],1.21 µM (active)
same,Potency,[14],1.24 µM (active) and 857 nM (active)
same,Potency,[15],31.6 µM (active)
same,Potency,[16],inactive
CCOC1OC(=O)C[C@H]1NC(=O)[C@@H]1CCCN1C(=O)[C@@H](NC(=O)c1ccc(N)c(Cl)c1)C(C)(C)C (stereo partly drawn),Potency,[6],inactive
Clc1ccc(C(c2ccc(Cl)cc2)n2cc[n+](CC(OCc3ccc(Cl)cc3Cl)c3ccc(Cl)cc3Cl)c2)cc1 (stereo not drawn),Potency,[17],inactive
CCN(CC)C(=O)c1ccc(O)c(OC)c1,Potency,[17],inactive
same,Potency,[6],inactive
same,outcome,[10],inactive
O=C(O)CCc1nc(-c2ccccc2)c(-c2ccccc2)o1,Potency,[9],inactive
same,Potency,[6],inactive
same,Potency,[8],inactive
Cc1ccc([C@@H]2O[C@H](CO)[C@@H](O)[C@H](O)[C@@H]2O)cc1Cc1ccc(-c2ccc(F)cc2)s1,Potency,[6],inactive
CC1CCC(C(=O)N(c2cc(C#CC(C)(C)C)sc2C(=O)O)C2CCC(O)CC2)CC1 (stereo not drawn),Potency,Furin (Homo sapiens),inactive
same,Potency,[7],7.94 µM (active)
same,Potency,[14],5.53 µM (active)
same,Potency,[18],inactive
NCCS,Potency,[17],inactive
same,Potency,[6],inactive
same,outcome,[10],inactive
COc1ccc(Cc2nccc3cc(OC)c(OC)cc23)cc1OC,Potency,[17],inactive
same,outcome,[10],inactive
O=C(Nc1c(Cl)cncc1Cl)c1ccc(OC(F)F)c(OCC2CC2)c1,Potency,[6],inactive
C=C1C(=O)OC(CCCCCCCC)C1C(=O)O (stereo not drawn),Potency,[6],inactive
CC=CCC(C)C(O)C1C(=O)NC(CC)C(=O)N(C)CC(=O)N(C)C(CC(C)C)C(=O)NC(C(C)C)C(=O)N(C)C(CC(C)C)C(=O)NC(C)C(=O)NC(C)C(=O)N(C)C(CC(C)C)C(=O)N(C)C(CC(C)C)C(=O)N(C)C(C(C)C)C(=O)N1C (stereo not drawn),Potency,Furin (Homo sapiens),0.0152 µM (active)
same,Potency,[17],inactive
same,Potency,[6],inactive
O=C(O)Cc1cccc2ccccc12,Potency,[6],inactive
C=C1C(=O)OC2C=C(C)CCC=C(C)CCC12 (stereo not drawn),Potency,[6],inactive
COc1cc(O)c2c(c1)C(=O)c1cc(C)cc(O)c1C2=O,Potency,[6],inactive
CC=CC[C@@H](C)C(=O)[C@H]1C(=O)N[C@@H](C(C)C)C(=O)N(C)CC(=O)N(C)[C@@H](CC(C)C)C(=O)N[C@@H](C(C)C)C(=O)N(C)[C@@H](CC(C)C)C(=O)N[C@@H](C)C(=O)N[C@H](C)C(=O)N(C)[C@@H](CC(C)C)C(=O)N(C)[C@@H](CC(C)C)C(=O)N(C)[C@@H](C(C)C)C(=O)N1C,Potency,[6],inactive

# Reference: PubChem BioAssay (NCATS)
